TEAD-YAP inh: TEAD-YAP interaction inhibition; HEK-TIYL cells, TEAD-Gal4/YAP UAS-luciferase luminescence; inhibition, % at 9.12 µM; 640,000 compounds, 1.4% hits; in the data active = inhibition above about 32%
MITF primary: blocks human microphthalmia-associated transcription factor; AlphaScreen MITF homodimerization, bead proximity signal; inhibition, % at 2.6 µM; 650,000 compounds, 0.91% hits; AID 1259374; in the data active = inhibition above about 50%
Target sequence (O75030 whole entry, looked up): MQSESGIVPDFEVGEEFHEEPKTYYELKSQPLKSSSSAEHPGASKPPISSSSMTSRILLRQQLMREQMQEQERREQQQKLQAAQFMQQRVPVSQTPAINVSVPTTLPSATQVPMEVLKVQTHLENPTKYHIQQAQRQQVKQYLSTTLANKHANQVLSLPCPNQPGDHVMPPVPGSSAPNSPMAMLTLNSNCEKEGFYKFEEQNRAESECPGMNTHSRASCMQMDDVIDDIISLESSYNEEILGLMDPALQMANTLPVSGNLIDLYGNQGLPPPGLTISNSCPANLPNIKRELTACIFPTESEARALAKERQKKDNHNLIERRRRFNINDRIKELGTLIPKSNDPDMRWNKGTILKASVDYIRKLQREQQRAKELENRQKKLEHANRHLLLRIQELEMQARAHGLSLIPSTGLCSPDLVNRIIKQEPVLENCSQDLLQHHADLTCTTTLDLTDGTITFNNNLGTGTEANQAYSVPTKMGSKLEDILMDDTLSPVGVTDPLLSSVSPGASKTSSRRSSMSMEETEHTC
FBW7 activator: activators of human E3 ligase FBW7 | AlphaScreen FBW7–phospho-cyclin E peptide binding, activator screen | normalized activity (activation), % at 26.1 µM | 650,000 compounds, 0.13% hits | AID 1259310 | Q969H0; in the data active = normalized activity above about 1.9%;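 note: purified mutant Fbw7 with reduced substrate affinity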
GPR151 activ: human GPR151 activation; activation, % at 11.2 µM; 650,000 compounds, 1% hits; PathHunter beta-arrestin GPR151 cells, luminescence; in the data active = activation above about 4.9%
GPR151 conf act: human GPR151 activation, confirmation screen; shares compounds with GPR151 activ; GPR151 PathHunter beta-arrestin cells, luminescence, 90 min; % of EA-reagent control over plate median; activation, % at 11.2 µM; 6,700 tested, under 10 active;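 active = mean percent activation across replicates above the confirmation screen cutoff of 4.91%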
GPR119 counter: activates human GPR119 in a GPR151 counter-screen. shares compounds with GPR151 activ. GPR119 PathHunter beta-arrestin cells, luminescence, 90 min; 0 = compound-well median, 100 = enzyme-acceptor control. activation, % at 11.2 µM. 6,700 compounds, 0.3% hits. AID 1508611;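 active = mean percent activation in the counterscreen above 29.09%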;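 note: counterscreen on off-target GPR119 to flag nonselective hits from the GPR151 activator screen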
Of the large screens only hits and unclear results are named; the others gave an inactive call (follow-up assays come after a bar, where shown); ! = repeats disagree. Sampled rows, rich in hits. Any-hit rate of the full collection: about 3.5%.

CCOC(=O)CSc1nc2c(c(=O)n1CC)C1(CCCC1)Cc1ccccc1-2	none
COc1ccc(Cl)cc1NC(=O)N1CCC(Cn2cnc3ccccc32)CC1	none
O=C1COc2cc(-c3c(NC4CCCCC4)c(=O)c3=O)ccc2N1	GPR151 activ 14.1 | GPR151 conf act inactive | GPR119 counter inactive
CCCCC(=O)Nc1cccc(C(=O)NN)c1	none
COc1ccc(N2CC(NC(=O)NC(c3ccccc3)c3ccccc3)CC2=O)cc1 (centres undefined)	GPR151 activ 6.1 | GPR151 conf act inactive | GPR119 counter inactive
CN1CCN(CC(O)COc2ccc(Br)cc2)CC1 (centres undefined)	none
COc1ccc(/C(C)=N\NC(=O)COc2ccc(C)cc2[N+](=O)[O-])cc1OC	GPR151 activ 7.4 | GPR151 conf act inactive | GPR119 counter inactive
COC(=O)c1ccc(C(=O)Nc2nnc(-c3ccc4c(c3)CCCC4)o2)cc1	GPR151 activ 6.0 | GPR151 conf act inactive | GPR119 counter inactive
CCN(CC)C(=O)Cc1ccc(C)cc1	none
CC(C)c1csc(CN2CCCC(CNC(=O)c3cccs3)C2)n1 (centres undefined)	GPR151 activ 6.1 | GPR151 conf act inactive | GPR119 counter inactive
COc1cc2nc(CN3CCCCC3)[nH]c(=O)c2cc1OC	none
O=c1cnn(-c2ccccc2)c(-c2ccccc2)c1	GPR151 activ 6.7 | GPR151 conf act inactive | GPR119 counter inactive
Cc1ccc(-n2ncc3c(N4CCCCC4)ncnc32)c(C)c1	none
CC(C)NC(=O)C1CC(=O)N(c2ccc(Cl)cc2)C1 (centres undefined)	GPR151 activ 5.8 | GPR151 conf act inactive | GPR119 counter inactive
CCC(=O)N1CCc2cc(S(=O)(=O)CCC(=O)NC3CCCCCC3)ccc21	GPR151 activ 5.0 | GPR151 conf act inactive | GPR119 counter inactive
C=C(Cl)COc1ccc2c3c(c(=O)oc2c1)CCC3	none
CC1CCC(C(C)C)C(OC(=O)CSc2cccc[n+]2[O-])C1 (centres undefined)	GPR151 activ 4.9 | GPR151 conf act inactive | GPR119 counter inactive
O=C(COC(=O)c1ccc(F)c(S(=O)(=O)N2CCOCC2)c1)c1ccccc1	GPR151 activ 6.1 | GPR151 conf act inactive | GPR119 counter inactive
C=CCSc1nnc(NC2=NCCCCC2)s1	none
CCc1c(C)c2ccc(OCC(=O)OC)c(C)c2oc1=O	GPR151 activ 5.1 | GPR151 conf act inactive | GPR119 counter inactive
O=C(O)c1ccc(-c2nc(-c3ccccc3)c(-c3ccc(C(=O)c4ccccc4)cc3)[nH]2)cc1	none
COc1ccccc1NC(=O)CSc1nc2ccsc2c(=O)n1-c1ccc(Cl)cc1	GPR151 activ 5.6 | GPR151 conf act inactive | GPR119 counter inactive
COc1ccccc1-c1nnc(SCc2nnc(-c3cccc([N+](=O)[O-])c3)o2)n1C	GPR151 activ 6.3 | GPR151 conf act inactive | GPR119 counter inactive
O=C(Cc1ccccc1[N+](=O)[O-])NCCSC1CCCCC1	none
CCN(CC)C(=O)C(C)N(c1ccc(Cl)cc1)S(C)(=O)=O (centres undefined)	none
O=C(CCC(=O)Nc1ccc(I)cc1)N/N=C/c1ccc(F)cc1	GPR151 activ 6.6 | GPR151 conf act inactive | GPR119 counter inactive
O=C(/C(=C\c1cccc([N+](=O)[O-])c1)c1nc2ccccc2o1)c1cccnc1	none
COC(C(=O)N/N=C/c1ccc(OCC(=O)Nc2ccccc2)cc1)c1ccccc1 (centres undefined)	none
COc1cc([N+](=O)[O-])cc(/C=N/NC(=O)c2ccccc2OC(C)C)c1O	none
CN(C)C(=O)NC(Nc1ccc(I)cc1)C(Cl)(Cl)Cl (centres undefined)	none
CCC1C(=O)NCCN1Cc1ccc2c(c1)CN(Cc1cccc(C)n1)CCO2 (centres undefined)	GPR151 activ 5.4 | GPR151 conf act inactive | GPR119 counter inactive
O=C(Nc1ccc2c(c1)OCO2)c1cc(-c2ccccc2F)no1	GPR151 activ 5.2 | GPR151 conf act inactive | GPR119 counter inactive
CN1CCN(C(=O)c2ccc(-c3nc(Nc4ccccc4)c4ncn(-c5ccsc5)c4n3)cc2)CC1	none
CC1CCCCC1NC(=O)C1c2ccccc2C(=O)N(C)C1c1cccs1 (centres undefined)	GPR151 activ 7.5 | GPR151 conf act inactive | GPR119 counter inactive
CCOC(=O)C(N)CSC1CC(=O)N(c2ccc(OC)cc2)C1=O (centres undefined)	none
COc1ccc(-n2cc(-c3ccccc3)c3c(NCCc4ccc(OC)c(OC)c4)ncnc32)cc1	GPR151 activ 5.1 | GPR151 conf act inactive | GPR119 counter inactive
COC(=O)N[C@H]1C[C@H]2C(=O)N[C@H](CO)C(=O)N2C1	none
O=C1NC(=O)N(c2cccc(Br)c2)C(=O)/C1=C/c1ccc(F)cc1	none
CCc1nc2ccccc2c(NC(=O)CN2CCC(C)CC2)c1C	GPR151 activ 5.3 | GPR151 conf act inactive | GPR119 counter inactive
O=C1N[C@@H](Cc2ccc(Cl)cc2)C(=O)N2CCN(C(=O)c3cc(Cl)cc(Cl)c3)C[C@H]12	GPR151 activ 15 | GPR151 conf act inactive | GPR119 counter inactive
COC(=O)C1=C(C(=O)OC)SC2(S1)C(C(=O)OC)=C(C(=O)OC)SC1=C2c2cc(OC)ccc2N(C(=O)C(C)C)C1(C)C	none
CN1C(=O)c2ccc(C(=O)Nc3ccccc3I)cc2C1=O	GPR151 activ 5.2 | GPR151 conf act inactive | GPR119 counter inactive
CCOC(=O)c1nnn(CC(=O)NC(=O)Nc2cccc(CC)c2)c1C(=O)OCC	GPR151 activ 5.7 | GPR151 conf act inactive | GPR119 counter inactive
Cn1c(=O)c2c(nc(NCCO)n2Cc2ccc(Br)cc2)n(C)c1=O	GPR151 activ 5.5 | GPR151 conf act inactive | GPR119 counter inactive
CC1CN(CC(O)COc2ccc(S(=O)(=O)N3CCCC3)cc2[N+](=O)[O-])CC(C)O1 (centres undefined)	GPR151 activ 5.7 | GPR151 conf act inactive | GPR119 counter inactive
CCOC(=O)N1CCC(n2c(SCc3cc(=O)n4ccccc4n3)nc3ccsc3c2=O)CC1	none
COc1ccc(COC(=O)C2=C(C)NC(=O)CC2c2c(F)cccc2Cl)cc1 (centres undefined)	none
COc1ccc(S(=O)(=O)N2CCN(CC(=O)c3ccc(OC)c(OC)c3)CC2)cc1	none
COC(=O)CN/N=C/c1ccc([N+](=O)[O-])cc1[N+](=O)[O-]	GPR151 activ 7.6 | GPR151 conf act inactive | GPR119 counter inactive
O=C1N[C@@H](Cc2ccccc2)C(=O)N2CCN(C(=O)OCc3ccccc3)C[C@H]12	none
Cc1cc(NCc2ccccc2)nc(-c2ccc(N3CCN(C)CC3)cc2)n1	GPR151 activ 14 | GPR151 conf act inactive | GPR119 counter inactive
Cc1noc(C)c1-c1nc(C(=O)NC2CC2)cs1	none
CCCNC(=O)c1ccc2c(=O)[nH]c3c(C(=O)NC(C)C)sc(=S)n3c2c1	none
